Test results reported in PubChem BioAssay AID1159580 (chemical genetic matrix, 2015).
Hit rate of the full screen: of about 5,500 compounds, about 2,000 (36%) were called active. Roughly 18% stayed inconclusive and do not appear here. No stated cut-off is given here; in the data, active means normalized growth mostly below about 0.91 (no sharp cut-off); inconclusive means no clear call, values can overlap the other calls; inactive means mostly above about 0.92. Some of the results follow.

Test: chemical genetic growth profiling, strain panel (AID 1159580);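 further: tested at 20 µM; growth read once vehicle control cultures reached saturation at 30 °C; 1 = growth at the plate median or of vehicle wells; lower values mean less growth of the strain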
Conditions: S. cerevisiae deletion strains, growth OD

Measured: normalized growth

CC(=O)OC1CC23CC24CCC(OC2OCC(O)C(O)C2O)C(C)(C)C4CCC3C2(C)CC3OC4(CC(C)C3C12C)OC(O)C1(C)OC41 (stereo unspecified)
inactive: locus YAL021C, strain ccr4, active compounds read low 0.995 | locus YAL026C, strain drs2, active compounds read low 1.01 | locus YAL030W, strain snc1, active compounds read low 1 | locus YBL061C, strain skt5, active compounds read low 1.01 | locus YBR009C, strain hhf1, active compounds read low 0.988 | locus YBR023C, strain chs3, active compounds read low 1 | locus YBR171W, strain sec66, active compounds read low 1.02 | locus YBR231C, strain swc5, active compounds read low 1.03 | locus YBR279W, strain paf1, active compounds read low 1 | locus YCL011C, strain gbp2, active compounds read low 1.01 | locus YCL016C, strain dcc1, active compounds read low 0.998 | locus YCL069W, strain vba3, active compounds read low 1.01 | locus YCR088W, strain abp1, active compounds read low 1.01 | locus YDL005C, strain med2, active compounds read low 1.02 | locus YDL040C, strain nat1, active compounds read low 1 | locus YDR001C, strain nth1, active compounds read low 1 | locus YDR069C, strain doa4, active compounds read low 1.01 | locus YDR137W, strain rgp1, active compounds read low 0.99 | locus YDR159W, strain sac3, active compounds read low 1.04 | locus YDR195W, strain ref2 1 | locus YDR297W, strain sur2, active compounds read low 1.01 | locus YDR334W, strain swr1, active compounds read low 1.01 | locus YDR335W, strain msn5, active compounds read low 1.01 | locus YDR392W, strain spt3, active compounds read low 0.936 | locus YEL003W, strain gim4, active compounds read low 1.01 | locus YEL037C, strain rad23, active compounds read low 1 | locus YEL061C, strain CIN8 (second series), active compounds read low 1.01 | locus YER015W, strain faa2, active compounds read low 1.02 | locus YER016W, strain bim1, active compounds read low 1.01 | locus YER111C, strain swi4, active compounds read low 0.999 | locus YER155C, strain BEM2 (second series), active compounds read low 1.07 | locus YFR010W, strain ubp6, active compounds read low 1.03 | locus YGL167C, strain pmr1, active compounds read low 0.996 | locus YGL173C, strain kem1, active compounds read low 1.01 | locus YGL227W, strain vid30, active compounds read low 1.01 | locus YGL240W, strain doc1, active compounds read low 1.04 | locus YGL253W, strain hxk2, active compounds read low 1 | locus YHR013C, strain ard1, active compounds read low 0.998 | locus YHR027C, strain rpn1, active compounds read low 1 | locus YHR142W, strain chs7, active compounds read low 0.978 | locus YJL092W, strain hpr5, active compounds read low 1.02 | locus YJL095W, strain BCK1 (second series), active compounds read low 1.01 | locus YJL115W, strain asf1, active compounds read low 1.01 | locus YJL129C, strain trk1, active compounds read low 1 | locus YJL154C, strain vps35, active compounds read low 1.01 | locus YJL164C, strain tpk1, active compounds read low 0.972 | locus YJL166W, strain qcr8, active compounds read low 1.01 | locus YJL187C, strain SWE1, active compounds read low 0.996 | locus YKL160W, strain elf1, active compounds read low 0.998 | locus YKR026C, strain gcn3, active compounds read low 1.01 | locus YKR091W, strain srl3, active compounds read low 1 | locus YLL001W, strain dnm1, active compounds read low 1.01 | locus YLL026W, active compounds read low 1.02 | locus YLL041C, strain sdh2, active compounds read low 0.997 | locus YLR027C, strain aat2, active compounds read low 0.997 | locus YLR221C, strain rsa3, active compounds read low 1.04 | locus YLR258W, strain gsy2, active compounds read low 1 | locus YLR262C, strain YPT6 (second series), active compounds read low 1.02 | locus YLR320W, strain mms22, active compounds read low 1.04 | locus YLR342W, strain FKS1, active compounds read low 1 | locus YLR357W, strain rsc2, active compounds read low 1.05 | locus YLR370C, strain arc18, active compounds read low 1.01 | locus YLR384C, strain iki3, active compounds read low 0.998 | locus YML120C, strain ndi1, active compounds read low 0.98 | locus YMR058W, strain fet3, active compounds read low 1.03 | locus YMR125W, strain sto1, active compounds read low 0.985 | locus YMR129W, active compounds read low 1 | locus YMR205C, strain PFK2, active compounds read low 0.994 | locus YMR231W, strain pep5, active compounds read low 1.01 | locus YNL071W, strain lat1, active compounds read low 0.999 | locus YNL209W, strain ssb2, active compounds read low 0.987 | locus YNL248C, strain rpa49, active compounds read low 1.07 | locus YNL322C, strain KRE1 (second series), active compounds read low 1.01 | locus YNR049C, strain mso1, active compounds read low 1.02 | locus YOR001W, strain rrp6, active compounds read low 1.04 | locus YOR070C, strain gyp1, active compounds read low 1.02 | locus YOR080W, strain dia2, active compounds read low 1 | locus YOR083W, strain WHI5, active compounds read low 0.993 | locus YOR106W, strain vam3, active compounds read low 0.975 | locus YOR265W, strain rbl2, active compounds read low 1 | locus YOR270C, strain vph1, active compounds read low 0.906 | locus YOR290C, strain snf2, active compounds read low 0.959 | locus YPL051W, strain arl3, active compounds read low 1.03 | locus YPL078C, strain atp4, active compounds read low 0.963 | locus YPL106C, strain sse1, active compounds read low 1.02 | locus YPL240C, strain hsp82, active compounds read low 1.02
